This is a sample that favours compounds with a hit; in the whole collection about 3.5% have one here.
M1 antag – human CHRM1 antagonism; P11229; CHO-K1 hM1, Fluo-8 calcium fluorescence, ACh EC80 antagonist; inhibition, % at 3 µM; hit rate 1.3% among 360,000; AID 588852;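 active = percent inhibition above its own plate's cutoff, namely the mean of that plate's compound wells plus 3 SD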;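 also: peak over basal fluorescence ratio during 140 s after agonist addition; 0% = ACh EC80 plus DMSO and 100% = DMSO alone without agonist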
Target sequence (P11229 whole entry, looked up): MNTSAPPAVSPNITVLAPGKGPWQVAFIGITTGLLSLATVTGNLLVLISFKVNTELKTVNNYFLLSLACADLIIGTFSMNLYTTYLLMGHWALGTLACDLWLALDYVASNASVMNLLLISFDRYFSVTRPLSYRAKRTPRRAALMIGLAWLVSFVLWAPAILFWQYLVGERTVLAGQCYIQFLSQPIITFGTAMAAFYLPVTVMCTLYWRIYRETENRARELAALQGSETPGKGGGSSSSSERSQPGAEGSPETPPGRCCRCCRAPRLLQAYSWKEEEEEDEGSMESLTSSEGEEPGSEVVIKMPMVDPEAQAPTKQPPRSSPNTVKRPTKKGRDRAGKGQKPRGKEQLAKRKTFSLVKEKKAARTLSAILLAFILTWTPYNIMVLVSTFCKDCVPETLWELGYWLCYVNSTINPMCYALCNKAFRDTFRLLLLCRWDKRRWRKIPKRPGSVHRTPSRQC
SKN-1 inh – C. elegans SKN-1 inhibition | C. elegans VP596 Pgst-4::GFP/RFP ratio, acrylamide-induced, 24 h | inhibition, % at 21.8 µM | hit rate 0.49% among 360,000 | AID 624304;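 active = interference check ratio from 0.5 to 1.5 plus GFP to RFP signal ratio inhibition reaching or exceeding a fixed threshold, cut at about 30% in these data, passing the limit was not always enough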
ATG4B inh – inhibitors of human ATG4B cysteine protease; inhibition, % at 8.33 µM; Q9Y4P1; ATG4B cleavage of LC3-PLA2, NBD-HPC fluorescence, 1 h; hit rate 0.51% among 340,000; AID 504462; in the data active = inhibition above about 40%
Myeloid diff MLP – myeloid differentiation induction | ER-HoxA9 myeloid progenitors, lysozyme-GFP differentiation, flow cytometry | calls only at 10 µM | hit rate 1% among 360,000;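 active = normalized GFP-positive differentiation at or above the plate's own cutoff, the solvent-only control mean plus 3 SD; inconclusive = no clear call, values can overlap the other calls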;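 also: cells exposed to compound for four days before flow analysis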
M1 ag – activates human CHRM1 receptor; P11229; CHO-K1 hM1, Fluo-8 calcium fluorescence, agonist mode; 0% DMSO, 100% acetylcholine EC100; activation, % at 3 µM; hit rate 0.33% among 360,000;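 active = activation above the run's mean compound activation plus 3 SD, cut at about 16% in these data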;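 also: peak over basal fluorescence ratio within a 140 s kinetic read after compound addition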
M1 PAM – potentiates human M1 receptor response to acetylcholine; P11229; CHO-K1 hM1, Fluo-8 calcium fluorescence, ACh EC20; 0% = ACh EC20, 100% = maximal ACh; activation, % at 3 µM; hit rate 0.088% among 360,000; AID 588819; in the data active = activation above about 19%, passing the limit was not always enough
* hit, by the source's call; ! = not active in a repeat.

CCN1C(c2ccccc2)=C(c2ccccc2)S/C1=C/C=C1\SC(=S)N(C)C1=O was read as M1 antag 18.4, SKN-1 inh 54.9, ATG4B inh -6.8, Myeloid diff MLP active, M1 ag -2.1 and M1 PAM -7.5.
O=[N+]([O-])c1ccc(COP(=O)(O)OCc2ccc([N+](=O)[O-])cc2)cc1 was read as M1 antag 4.1, SKN-1 inh -8.9, ATG4B inh -3.0, Myeloid diff MLP active!, M1 ag -1.4 and M1 PAM -0.8.
Screening Clc1ccc(OCCN2CCOCC2)cc1Cl returned M1 antag -20.0, SKN-1 inh 9.9, ATG4B inh -17.9, Myeloid diff MLP inactive, M1 ag -1.6 and M1 PAM 1.5.
C=CCNC(=S)NNC(=O)c1cccn(Cc2cccc(Cl)c2)c1=O was read as M1 antag 21.2*, SKN-1 inh -20.1, ATG4B inh -5.5, Myeloid diff MLP inactive, M1 ag -5.7 and M1 PAM -20.8.
Screening COc1ccc(-c2coc3c(C(=O)NCc4ccc(F)c(F)c4)cccc23)c(C)c1 returned M1 antag 17.8, SKN-1 inh 6.3, Myeloid diff MLP inactive, M1 ag -1.7 and M1 PAM -11.5.
`CCOC(=O)c1ccc(Nc2nc(=O)c3cccnc3s2)cc1` gave M1 antag 2.8, SKN-1 inh 3.2, ATG4B inh -6.4, Myeloid diff MLP inactive, M1 ag -5.6 and M1 PAM -5.6.
Screening CCCC(=O)Nc1ccc(Sc2ccc([N+](=O)[O-])cc2)cc1 returned M1 antag 21.4, SKN-1 inh 17.1, ATG4B inh 7.5, Myeloid diff MLP inactive, M1 ag -3.1 and M1 PAM -14.8.
Cc1ccccc1COc1ccc(-c2nnn(CC(=O)O)n2)cc1 was read as M1 antag -11.3, SKN-1 inh 17.1, ATG4B inh 3.1, Myeloid diff MLP inactive, M1 ag -0.8 and M1 PAM 8.4.
Screening Cc1ccc(S(=O)(=O)c2c(N)n(NC(=O)c3ccccc3C)c3nc4ccccc4nc23)cc1 returned M1 antag -6.5, SKN-1 inh -5.7, ATG4B inh -3.5, Myeloid diff MLP inactive, M1 ag -4.8 and M1 PAM 2.9.
For CCNc1c(NC(=O)c2cccs2)c(=O)oc2ccccc12 the results were M1 antag -7.7, SKN-1 inh 1.9, ATG4B inh 0.7, Myeloid diff MLP inactive, M1 ag -1.6 and M1 PAM 11.8.
`N#Cc1ccccc1Sc1ccccc1C(=O)NCC(c1ccco1)N1CCCCC1` (stereo not drawn) gave M1 antag 29.7*, SKN-1 inh -5.6, ATG4B inh -7.7, Myeloid diff MLP inactive, M1 ag -8.4 and M1 PAM -21.9.
Screening CCn1nc(C(=O)Nc2nc(-c3ccccn3)cs2)c2ccccc2c1=O returned M1 antag 10.6, SKN-1 inh -0.4, ATG4B inh -3.2, Myeloid diff MLP inactive, M1 ag -0.1 and M1 PAM -0.2.
COc1cc(NC(=NS(=O)(=O)c2ccccc2)c2ccccc2)ncn1 was read as M1 antag -8.8, SKN-1 inh 16.6, ATG4B inh -3.5, Myeloid diff MLP inactive, M1 ag -1.6 and M1 PAM 8.6.
Screening O=C(c1ccoc1)N1CCC2(CC1)Oc1ccc(F)cc1C(=O)C21CC(c2ccc(Cl)cc2)=NO1 (stereo not drawn) returned M1 antag 0.9, SKN-1 inh 12.1, ATG4B inh -1.7, Myeloid diff MLP active, M1 ag -5.0 and M1 PAM 2.1.
Screening O=C(NCC(=O)N1CCCCC1)c1ccc(Cl)cc1Cl returned M1 antag 0.8, SKN-1 inh -23.7, ATG4B inh 3.8, Myeloid diff MLP inactive, M1 ag -2.8 and M1 PAM 0.1.
For CCNc1ccc(S(=O)(=O)N2CCCCC2)cn1 the results were M1 antag -6.4, SKN-1 inh 5.8, ATG4B inh 2.2, Myeloid diff MLP inactive, M1 ag -3.3 and M1 PAM 1.4.
`CCCCNC(=O)CCCn1c(=O)[nH]c2ccc(Br)cc2c1=O` gave M1 antag -6.0, SKN-1 inh -16.8, ATG4B inh -0.1, Myeloid diff MLP active, M1 ag 2.2 and M1 PAM 6.6.
Screening CCc1ccc(C(=O)C(C)OC(=O)Cn2[nH]c(=O)c3ccccc3c2=O)cc1 (stereo not drawn) returned M1 antag 9.7, SKN-1 inh -10.2, ATG4B inh 2.6, Myeloid diff MLP inactive, M1 ag 5.4 and M1 PAM 12.6.
Screening CCOc1ccc2nc(N(CCN(C)C)C(=O)c3cc4ccccc4cc3OC)sc2c1 returned M1 antag -0.8, SKN-1 inh 38.0*, ATG4B inh -2.7, Myeloid diff MLP inactive, M1 ag 1.2 and M1 PAM 5.6.
O=C(Nc1ccc(-c2cn3c(n2)SCC3)cc1)c1ccc2c(c1)OCO2 was read as M1 antag 1.0, SKN-1 inh 15.3, ATG4B inh -4.0, Myeloid diff MLP active, M1 ag 0.0 and M1 PAM 4.5.
CCOC(=O)C1(CCCc2ccccc2)CCN(Cc2nccn2CC)CC1 was read as M1 antag 48.4*, SKN-1 inh -6.4, ATG4B inh 0.0, Myeloid diff MLP inactive, M1 ag -10.1 and M1 PAM -28.7.
COc1ccccc1C(CNC(=O)COc1ccccc1C)N1CCCC1 (stereo not drawn) was read as M1 antag 58.8*, SKN-1 inh -6.8, ATG4B inh -4.8, Myeloid diff MLP inactive, M1 ag -7.8 and M1 PAM -26.7.
Screening CCN(CC)S(=O)(=O)c1ccc(C(=O)NCC(=O)NCCCc2ccccc2)cc1 returned M1 antag -1.2, SKN-1 inh 8.0, ATG4B inh -7.1, Myeloid diff MLP inactive, M1 ag -2.5 and M1 PAM 2.8.
C/C=C(/C)C(=O)OC1CC(C)(C)C[C@H]2C3=CC[C@@H]4[C@@]5(C)CCC(O[C@@H]6O[C@@H](C(=O)O)[C@@H](O)C(O[C@@H]7OC[C@H](O)[C@@H](O)[C@@H]7O[C@@H]7OC(CO)C(O)[C@@H](O)[C@@H]7O)C6O[C@@H]6OC(CO)C(O)C(O)C6O)[C@@](C)(CO)[C@@H]5CC[C@]4(C)[C@]3(C)CC(O)[C@@]12CO (stereo partly drawn) was read as M1 antag 73.5*, SKN-1 inh 27.5, ATG4B inh 8.3, Myeloid diff MLP inactive, M1 ag 62.0* and M1 PAM -36.5.
`Cc1ccc2nc(NC(=O)c3ccco3)sc2c1` gave M1 antag -8.8, SKN-1 inh 44.7*, ATG4B inh 4.3, Myeloid diff MLP inactive, M1 ag -1.4 and M1 PAM 7.0.

Bioassay records (PubChem)
